Results as given in PMC5700166.
Numbering of substitutions follows the chain as printed.

Experiments:
Assay in all cases: protein-binding microarray (PBM); PBM: ~300 nM protein, 6 mM HEPES pH 7.8, 80 mM KCl, 0.5 mM EDTA, 0.5 mM EGTA, 6% glycerol, 35 ng/ul poly-dIdC, 1% milk, 1 h, room temperature; Ap Aiptasia and Nv Nematostella (sea anemones) / Co Capsaspora / Aq Amphimedon (sponge) / Dm Drosophila / Hu human; RHD is the Rel homology domain; high values mean tight binding
Conditions in all cases: dsDNA, one strand shown
[1] = molecular target: T1, GST-Ap-NF-kB RHD (Exaiptasia pallida (Aiptasia), UniProt A0A913YAJ5 2-422)
T1 sequence: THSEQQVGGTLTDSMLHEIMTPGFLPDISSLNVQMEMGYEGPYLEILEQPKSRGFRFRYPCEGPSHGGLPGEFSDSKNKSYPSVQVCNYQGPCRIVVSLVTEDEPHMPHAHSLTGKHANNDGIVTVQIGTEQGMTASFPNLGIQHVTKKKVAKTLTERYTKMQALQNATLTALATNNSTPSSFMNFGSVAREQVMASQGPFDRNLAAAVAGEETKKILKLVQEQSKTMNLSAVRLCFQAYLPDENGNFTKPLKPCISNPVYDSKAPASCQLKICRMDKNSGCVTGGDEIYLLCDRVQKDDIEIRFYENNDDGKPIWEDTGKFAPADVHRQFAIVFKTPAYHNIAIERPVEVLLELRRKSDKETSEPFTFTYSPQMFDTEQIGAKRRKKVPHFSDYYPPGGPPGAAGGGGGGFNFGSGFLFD

[2] = molecular target: T2, GST-Nv-NF-kB (Cys allele) (Nematostella vectensis, UniProt E5G601 2-411)
T2 sequence: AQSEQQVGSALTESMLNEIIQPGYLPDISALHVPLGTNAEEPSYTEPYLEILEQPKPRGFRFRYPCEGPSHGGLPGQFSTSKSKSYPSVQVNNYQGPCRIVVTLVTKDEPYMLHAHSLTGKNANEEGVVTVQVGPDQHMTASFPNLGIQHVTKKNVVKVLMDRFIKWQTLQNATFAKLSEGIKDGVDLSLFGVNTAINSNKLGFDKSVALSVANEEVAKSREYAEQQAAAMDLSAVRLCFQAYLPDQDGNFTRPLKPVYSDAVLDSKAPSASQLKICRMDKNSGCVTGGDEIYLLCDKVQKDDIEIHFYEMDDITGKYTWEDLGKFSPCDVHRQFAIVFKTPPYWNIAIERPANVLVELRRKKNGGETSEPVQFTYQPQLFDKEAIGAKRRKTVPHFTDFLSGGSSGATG

[3] = molecular target: T3, GST-Nv-NF-kB (Ser allele) (Nematostella vectensis, UniProt A7UNT2 2-411)
T3 sequence: T2 sequence with Q21R, C66S, S207N, E215Q, V217A, E225K, A268E, D399E

[4] = molecular target: T4, GST-Co-NF-kB (Capsaspora owczarzaki, UniProt F1ARL5 200-546)
T4 sequence: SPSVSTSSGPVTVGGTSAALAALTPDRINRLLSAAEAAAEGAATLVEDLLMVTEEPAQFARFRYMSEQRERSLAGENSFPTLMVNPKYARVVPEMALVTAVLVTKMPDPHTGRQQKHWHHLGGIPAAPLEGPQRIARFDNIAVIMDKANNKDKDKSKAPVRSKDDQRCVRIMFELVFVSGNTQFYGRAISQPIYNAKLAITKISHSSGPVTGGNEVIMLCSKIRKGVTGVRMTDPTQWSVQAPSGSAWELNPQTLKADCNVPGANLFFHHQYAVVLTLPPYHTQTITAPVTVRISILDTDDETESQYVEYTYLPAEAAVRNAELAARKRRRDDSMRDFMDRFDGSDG

[5] = molecular target: T5, GST-Dm-Relish (Drosophila melanogaster, UniProt Q94527 99-473)
T5 sequence: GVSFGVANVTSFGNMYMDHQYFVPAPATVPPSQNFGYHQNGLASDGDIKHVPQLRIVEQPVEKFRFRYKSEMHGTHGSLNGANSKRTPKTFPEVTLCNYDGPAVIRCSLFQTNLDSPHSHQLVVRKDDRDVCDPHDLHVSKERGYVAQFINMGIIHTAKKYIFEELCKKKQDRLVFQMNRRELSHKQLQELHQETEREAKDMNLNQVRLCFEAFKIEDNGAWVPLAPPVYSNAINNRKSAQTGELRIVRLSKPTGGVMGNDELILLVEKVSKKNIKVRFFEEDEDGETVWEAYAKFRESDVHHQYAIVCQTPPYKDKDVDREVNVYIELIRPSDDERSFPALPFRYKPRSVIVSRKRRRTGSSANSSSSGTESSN

[6] = molecular target: T6, GST-Aq-NF-kB (Amphimedon queenslandica, UniProt A9Y5G7 2-389)
T6 sequence: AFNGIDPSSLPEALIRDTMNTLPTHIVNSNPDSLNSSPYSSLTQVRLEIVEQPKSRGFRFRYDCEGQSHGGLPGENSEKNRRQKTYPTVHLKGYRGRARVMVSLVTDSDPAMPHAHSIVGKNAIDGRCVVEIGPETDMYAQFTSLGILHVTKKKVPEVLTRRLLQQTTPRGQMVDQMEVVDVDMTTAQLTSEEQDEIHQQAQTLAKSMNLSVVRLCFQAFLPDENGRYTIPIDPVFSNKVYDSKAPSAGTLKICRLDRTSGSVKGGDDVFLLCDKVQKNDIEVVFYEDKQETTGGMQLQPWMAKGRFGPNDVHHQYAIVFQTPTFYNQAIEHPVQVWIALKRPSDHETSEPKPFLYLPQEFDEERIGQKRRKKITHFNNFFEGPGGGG

[7] = molecular target: GST-Hu-p50 (Homo sapiens, UniProt P19838 7-356)
GST-Hu-p50, sequence (P19838 7-356): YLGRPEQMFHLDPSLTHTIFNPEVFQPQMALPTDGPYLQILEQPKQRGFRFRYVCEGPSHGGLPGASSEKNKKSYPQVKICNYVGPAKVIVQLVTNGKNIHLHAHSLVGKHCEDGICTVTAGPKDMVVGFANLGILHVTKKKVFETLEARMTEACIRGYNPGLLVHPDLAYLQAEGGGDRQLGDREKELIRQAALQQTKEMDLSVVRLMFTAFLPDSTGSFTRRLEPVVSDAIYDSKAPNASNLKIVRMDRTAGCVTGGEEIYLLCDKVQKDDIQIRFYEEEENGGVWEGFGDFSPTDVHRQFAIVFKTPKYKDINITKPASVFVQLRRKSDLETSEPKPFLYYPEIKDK

Sequence	binding signal [1] [z-score]	binding signal [2] [z-score]	binding signal [3] [z-score]	binding signal [4] [z-score]	binding signal [5] [z-score]	binding signal [6] [z-score]	binding signal [7] [z-score]
CCGATTAACATCAAATCCCCCCATGATGTTAATCGGGTCTTGATTCGCTTGACGCTGCTG	7.89	6.31	6.65	7.39	7.66	6.36	6.55
CCGATTAACATCAGGGGACTTACTGATGTTAATCGGGTCTTGATTCGCTTGACGCTGCTG	5.97	5.56	5.43	2.17	8.32	5.66	5.68
CCGATTAACATCAGGGGGAAATATGATGTTAATCGGGTCTTGATTCGCTTGACGCTGCTG	7.3	8.58	10.6	11.1	4.77	6.38	7.38
CCGATTAACATCAGGGGAAGTCATGATGTTAATCGGGTCTTGATTCGCTTGACGCTGCTG	5.98	7.2	7.6	4.69	6.43	6.01	5.27
CCGATTAACATCAAGATTTTCCCTGATGTTAATCGGGTCTTGATTCGCTTGACGCTGCTG	4.58	6.22	7.42	5.04	1.5	5.78	4.29
CCGATTAACATCAAAAAAGTCCCTGATGTTAATCGGGTCTTGATTCGCTTGACGCTGCTG	8.8	11.6	11.5	2.41	9.77	8.92	7.77
CCGATTAACATCAGGGGAGTTTATGATGTTAATCGGGTCTTGATTCGCTTGACGCTGCTG	8.25	6.72	7.68	4.75	6.12	6.08	5.95
CCGATTAACATCAGGACATTCCCTGATGTTAATCGGGTCTTGATTCGCTTGACGCTGCTG	2.97	4.82	2.96	1.36	3.89	6.9	3.21
CCGATTAACATCAAGTAACCCCCTGATGTTAATCGGGTCTTGATTCGCTTGACGCTGCTG	6.04	4.44	4.98	3.76	6.97	5.32	5.24
CCGATTAACATCAAAAATTCCCTTGATGTTAATCGGGTCTTGATTCGCTTGACGCTGCTG	6.05	9.28	8.71	4.19	7.19	7.62	6.22
CCGATTAACATCACAGATTCCCCTGATGTTAATCGGGTCTTGATTCGCTTGACGCTGCTG	7.65	9.02	10.7	7.14	6.17	5.96	6.28
CCGATTAACATCAAGGGAAATCCTGATGTTAATCGGGTCTTGATTCGCTTGACGCTGCTG	5.35	7.47	6.52	3.33	6.05	6.57	4.65
